Active and inactive are the calls of the source. The call rests on the fitted dose curve.

The experiment can be described thus: qHTS drug screen for cell cycle checkpoint inhibitors in PARPi-resistant BRCA-mutant ovarian cancer cell lines. (AID 1963452). The settings on record: PEO1/OlaR viability, CellTiter-Glo luminescence, 96 h, stronger effect = lower value. Put shortly: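 PEO1, PEO4 and PEO1/OlaR ovarian cancer cells, 600 per well, exposed 96 h at 37C to a dilution series. Viability read by CellTiter-Glo luminescence, normalized to DMSO and empty wells; activity summarized as Z-AUC.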
In general terms: In qHTS, concentration-response curves come from the screen itself.

Setting [1] is: measured here: PEO1 parental Z-AUC.

As to `COc1cc2nccc(Oc3ccc(NC(=O)Nc4ccc(F)cc4F)c(F)c3)c2cc1OC`, the Z-AUC was 0.868 (inactive). Moreover, the Z-AUC under setting [1] came out at 0.566. Further, the Z-AUC (measured here: PEO4 Z-AUC) is 0.26.
On the same counts, the results for `Nc1ncnc2c1c(-c1cccc(OCc3ccccc3)c1)cn2C1CC(CN2CCC2)C1` (stereo not given) are -0.485 (inactive), -0.126 and -0.746.
With `Cc1nc(C(=O)NCC(=O)O)c(O)c2ccc(Oc3ccccc3)cc12`, the Z-AUC was 1.39 (inactive). Also, the Z-AUC under setting [1] amounted to 0.88. Moreover, for the setting “measured here: PEO4 Z-AUC”, the Z-AUC was 0.853.
On the same counts, the results for `C[C@@]1(C(=O)Nc2ccc(F)nc2)CCCN1c1nc(Nc2cc(C3CC3)[nH]n2)c2cccn2n1` are 0.31 (inactive), 0.238 and -0.135.
On the same counts, the results for `Cc1ccc(NC(=O)c2cccc(N(C)C)c2)cc1NC(=O)c1ccc(O)cc1` are 1.75 (inactive), 1.05 and 0.905.

The record behind these values is PubChem BioAssay (NCATS).
